High-throughput results as filed in PubChem.
The list is not random: actives were taken first. Their share in the collection is about 6.9%.
IL-1B inflam inh = qHTS for Inhibitors of Inflammasome Signaling: IL-1-beta AlphaLISA Primary Screen; 360,000 compounds, 4.7% hits; AID 743279, 2014; activity change, % at 57.5 µM; THP-1 LPS/ATP IL-1B secretion, AlphaLISA, 16 h; stronger effect = lower value; in the data active means activity change below about -50%; inconclusive means mostly about -30% to -49%
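Secreted IL-1B measured by AlphaLISA bead assay after 16 h compound exposure of THP-1 cells; compounds (final up to 57.5 uM) added 1 h before LPS (250 ng/mL) and ATP (1.25 mM) stimulation; lower signal means less secretion.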
SW480 rereplic = A quantitative high throughput screen for small molecules that induce DNA re-replication in SW480 colon adenocarcinoma cells; SW480 DNA re-replication, Hoechst DNA content imaging, 48 h; Potency, µM (top dose mostly 46.1 µM), hits mostly activators; 340,000 compounds, 1.8% hits; AID 624297, 2012; further: nearly all actives have a fitted effect of over 55% in size
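First, 250 cells per well were seeded. Next, compound or vehicle (23 nL) was pinned in, plates sat 48 hr at 37 C. Finally Hoechst was added for 40 min before fluorescence scanning.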
Vif-APOBEC3G blk = qHTS for Inhibitors of Vif-A3G Interactions: qHTS; HeLa A3G-eYFP + Vif (tagged APOBEC3G with the HIV-1 protein that degrades it), YFP fluorescence, overnight; Potency, µM (titrated, usually from 46.1 µM), most hits filed as inhibitors; 410,000 compounds, 0.076% hits; AID 602310, 2012; further: nearly all actives have a fitted effect of over 60% in size
Target sequence (Q9HC16 whole entry, looked up): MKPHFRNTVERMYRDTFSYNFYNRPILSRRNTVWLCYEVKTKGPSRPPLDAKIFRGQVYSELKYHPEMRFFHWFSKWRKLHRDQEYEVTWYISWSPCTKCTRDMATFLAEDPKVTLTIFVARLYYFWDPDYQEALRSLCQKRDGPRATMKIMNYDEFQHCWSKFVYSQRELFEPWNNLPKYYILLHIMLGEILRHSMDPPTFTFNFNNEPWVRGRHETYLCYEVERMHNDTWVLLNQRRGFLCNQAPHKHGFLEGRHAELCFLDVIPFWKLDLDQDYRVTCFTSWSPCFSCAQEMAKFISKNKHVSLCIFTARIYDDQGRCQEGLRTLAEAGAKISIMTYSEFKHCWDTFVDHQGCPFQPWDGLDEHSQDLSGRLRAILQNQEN
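Read-out is eYFP fluorescence (Ex 488/Em 500-530) from Vif-expressing HeLa A3G-eYFP cells; more signal means A3G escaped Vif-mediated degradation. Cells plated overnight, compound pinned in, incubated overnight at 37 deg C.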
MCF10A rereplic = A quantitative high throughput screen for small molecules that induce DNA re-replication in MCF 10a normal breast cells; MCF 10A DNA re-replication, Hoechst nuclear intensity, 48 h; AID 624296, 2012; Potency, µM (series often up to 46.1 µM), actives largely listed as activators; 350,000 compounds, 2.9% hits; further: nearly all actives have a fitted effect of over 50% in size
Giardia killer = Small Molecules that selectively kill Giardia lamblia: qHTS | 340,000 compounds, 0.15% hits | Giardia lamblia trophozoite viability | activity change, % at 7.66 µM, hits read low | AID 540267, 2011; in the data active means activity change below about -80%; inconclusive means between about -30% and that limit;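 further: parasites exposed to compound for two days anaerobically before the ATP read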
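Anaerobic 48 hrs incubation at 37 deg C of 100 trophozoites/well with test compounds; ATPLite 1-Step luminescence, 15-30 min RT, reports cellular ATP as viability.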
Vif-A3F inh = qHTS for Inhibitors of Vif-A3F Interactions: qHTS; HeLa A3F-eYFP + Vif (tagged APOBEC3F with the HIV-1 protein that degrades it), YFP fluorescence increase; Potency, µM (top dose mostly 46.1 µM); 390,000 compounds, 0.2% hits; further: nearly all actives have a fitted effect of over 65% in size
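HeLa cells stably expressing A3F-eYFP plus Vif, plated and incubated overnight at 37 deg C, then exposed to compounds overnight at 37 deg C. Blocked degradation read as raised yellow fluorescence (Ex 488/Em 500-530).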
Large screens that a line does not name were inactive. Unless noted, the call rests on the fitted dose curve; in most records, active means well fitted curve in the direction sought with a large enough effect; inconclusive means small, poorly fitted or top-dose-only effect, or another doubt; inactive means no such curve, though single readings can be large; an effect the other way counts as inactive or inconclusive.

CCOC(=O)c1ccc(NC(=O)CCn2c(=O)c3cccn3c3cccnc32)cc1	Vif-APOBEC3G blk inconclusive (no result: IL-1B inflam inh, SW480 rereplic, MCF10A rereplic, Giardia killer)
Cc1cccnc1NC(=O)c1ccc([N+](=O)[O-])o1	IL-1B inflam inh inconclusive, SW480 rereplic inconclusive, Giardia killer inconclusive, Vif-A3F inh inconclusive
CC(C)c1ccc(OCC(=O)NC2CC(C)(C)NC(C)(C)C2)c(Br)c1	IL-1B inflam inh -62
Cc1ccc(Cl)cc1N1CCN(C(=O)c2cn(C)c3ccc(S(=O)(=O)N4CCCC4)cc3c2=O)CC1	none (no result: IL-1B inflam inh, SW480 rereplic, MCF10A rereplic, Giardia killer)
COC(=O)CSc1nc(COc2ccccc2)nc2ccccc12	none
O=c1c2c3nc4ccccc4nc3n(-c3ccc4c(c3)OCCO4)c2ncn1C1CCCC1	SW480 rereplic 13µM, MCF10A rereplic 7.1µM
C/C=C/c1ccc(OCCCCNCc2ccco2)c(OC)c1	IL-1B inflam inh -58, SW480 rereplic inconclusive, Vif-A3F inh inconclusive
Cc1cc(-c2cc(-c3ccc(Cl)cc3)nc(N)c2C#N)co1	SW480 rereplic 7.3µM, MCF10A rereplic 2.6µM
O=C(Nc1cccc2cccnc12)c1cccc([N+](=O)[O-])c1	none
O=C1NC(=NCc2ccccc2)S/C1=C/c1ccc(O)cc1	IL-1B inflam inh -76, SW480 rereplic inconclusive, MCF10A rereplic inconclusive
Cc1ccc(Cl)cc1NC(=O)C1CCCN1S(=O)(=O)c1ccc(-c2ccc(=O)[nH]n2)s1 (centres undefined)	IL-1B inflam inh -76.9, SW480 rereplic 3.98µM, MCF10A rereplic inconclusive
CC(=O)OCON[N+]([O-])=NC1CCCCC1	none (no result: IL-1B inflam inh, SW480 rereplic, MCF10A rereplic, Vif-A3F inh)
O=C(O)COc1ccccc1/C=C1\SC(=Nc2ccc(F)cc2)N(c2ccc(F)cc2)C1=O	SW480 rereplic inconclusive, MCF10A rereplic 6.51µM
C=CCN(C)CCCCCCOc1ccc(C(=O)c2ccc(Br)cc2)c(F)c1	none (no result: IL-1B inflam inh, SW480 rereplic, MCF10A rereplic, Giardia killer, Vif-A3F inh)
COc1ccc(OC)c(Nc2nc3ccc(C)cc3n3cnnc23)c1	MCF10A rereplic 18µM, Vif-A3F inh inconclusive
CCN(Cc1ccccc1)C(c1cc2cc(C)ccc2[nH]c1=O)c1nnnn1CCOC (centres undefined)	none
Cc1nn(-c2ccccc2)nc1CNC(=O)c1ncoc1-c1ccccc1	MCF10A rereplic 23.1µM
Cc1ccc(-n2c(-c3ccccc3)n[nH]c2=S)c(C)c1	SW480 rereplic inconclusive, MCF10A rereplic 0.651µM
CCC(C(=O)NC1CC1)n1nc(C)c2c(C)n(-c3ccccc3)nc2c1=O (centres undefined)	none
COC(=O)[C@@H]1CCCN1C(=O)CCc1nnc(CCc2c[nH]c3ccccc23)o1	IL-1B inflam inh -105, MCF10A rereplic inconclusive, Vif-A3F inh inconclusive
CC(=O)Nc1cc(-c2ccc(C(=O)NC3CC3)cc2)cn2c(-c3cccc(C(F)(F)F)c3)cnc12	IL-1B inflam inh -53 (no result: SW480 rereplic, MCF10A rereplic, Giardia killer, Vif-A3F inh)
O=C(Nc1ccccc1N1CCCC1)C1CC(=O)N(Cc2ccccc2)C1 (centres undefined)	none
C=C1C=C(C)n2ncc(C(=O)Nc3ccccc3C(=O)OC)c2N1	none (no result: IL-1B inflam inh, SW480 rereplic, MCF10A rereplic, Giardia killer, Vif-A3F inh)
Cc1ccc(Nc2nc(N)nc(CCl)n2)cc1	MCF10A rereplic inconclusive (no result: IL-1B inflam inh)
CCCOc1ccc(NC(=O)CC2C(=O)N(c3cccc(C)c3)C(=O)N2CCc2ccncc2)cc1 (centres undefined)	none (no result: IL-1B inflam inh, SW480 rereplic, MCF10A rereplic, Giardia killer)
CCCOc1ccc(C2c3c(oc4ccccc4c3=O)C(=O)N2c2nnc(C(C)C)s2)cc1 (centres undefined)	none (no result: IL-1B inflam inh, SW480 rereplic, MCF10A rereplic, Giardia killer)
COc1cccc(NC(=O)Cn2c(=O)n(-c3ccc(C)cc3)c(=O)c3ccc(C(=O)NCc4ccco4)cc32)c1	Vif-A3F inh inconclusive (no result: IL-1B inflam inh, SW480 rereplic, MCF10A rereplic, Giardia killer)
CCCN1C(=O)C(O)(CC(=O)c2ccc(OC)c(OC)c2)c2ccccc21 (centres undefined)	none (no result: IL-1B inflam inh, SW480 rereplic, MCF10A rereplic, Giardia killer)
O=C(Nc1ccc(S(=O)(=O)N2CCCCC2)cc1)C1CC(=O)N(Cc2ccccc2)C1 (centres undefined)	none
CC(C)(C)Nc1ncnc2sc(-c3ccccc3)cc12	SW480 rereplic inconclusive, MCF10A rereplic 18µM
Cc1cccc(C(=O)Oc2ccccc2/C=N/Nc2ccc([N+](=O)[O-])cc2)c1	SW480 rereplic 13µM, MCF10A rereplic inconclusive, Vif-A3F inh inconclusive
C=CCNC(=S)N/N=C/c1ccc(-c2ccc(Cl)cc2Cl)o1	SW480 rereplic 16.4µM, MCF10A rereplic 13µM
